FBA Mtb inh: Mtb fructose-bisphosphate aldolase inhibition. purified M. tuberculosis FBA, fluorescence read-out. P9WQA3. AID 588726. hit rate 2.3% among 360,000. inhibition, % at 1 µM; in the data active = inhibition above about 27%;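 note: 0% = vehicle and 100% = reference inhibitor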
Mtb UGM inh: inhibitors of M. tuberculosis UDP-galactopyranose mutase; purified UGM, fluorescence polarization probe displacement; inhibition, % at 10 µM; AID 504406; P9WIQ1; hit rate 0.06% among 320,000; in the data active = inhibition above about 10%, passing the limit was not always enough
GDH-TPI counter: counter-screen for M. tuberculosis FBA inhibitors: GDH-TPI coupled enzymes. GDH-TPI coupled enzyme counterscreen, NADH absorbance. hit rate 1.2% among 360,000. inhibition, % at 4.8 µM; in the data active = inhibition above about 30%;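 note: 0% = DMSO wells and 100% = wells lacking the enzyme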
Rv3671c inh: inhibitors of M. tuberculosis serine protease Rv3671c; P9WHR9; inhibition, % at 5.96 µM; hit rate 0.048% among 320,000; in the data active = inhibition above about 38%;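 note: extracellular domain of Rv3671c used as enzyme; 0% = enzyme with DMSO and 100% = no enzyme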
Target sequence (P9WHR9 whole entry, looked up, the tested form may be a part): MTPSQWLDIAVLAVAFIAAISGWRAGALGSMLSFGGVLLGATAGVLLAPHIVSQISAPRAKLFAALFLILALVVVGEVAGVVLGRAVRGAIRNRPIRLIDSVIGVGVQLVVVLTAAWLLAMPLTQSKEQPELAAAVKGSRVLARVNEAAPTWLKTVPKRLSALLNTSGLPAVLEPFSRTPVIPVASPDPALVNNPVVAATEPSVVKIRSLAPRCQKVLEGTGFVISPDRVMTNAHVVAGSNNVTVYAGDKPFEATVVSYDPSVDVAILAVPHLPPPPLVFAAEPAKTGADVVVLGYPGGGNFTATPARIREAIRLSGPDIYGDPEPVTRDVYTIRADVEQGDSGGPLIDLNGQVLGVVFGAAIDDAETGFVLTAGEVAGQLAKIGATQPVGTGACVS
FadD28 FP inh: blocks FadD28 binding to the bisubstrate probe. inhibition, % at 12.5 µM. hit rate 0.22% among 360,000. fluorescence polarization; in the data active = inhibition above about 8.5%, passing the limit was not always enough
Mtb hypoxia inh: reduces hypoxia-regulated biosensor signal in M. tuberculosis | fluorescence inhibition, % (test concentration not listed) | M. tuberculosis hypoxia-regulated fluorescent reporter, fluorescence | hit rate 0.1% among 300,000; in the data active = fluorescence inhibition mostly above about 23%, no sharp cut-off; inactive = mostly below about 17%
Numbers without * were called inactive; . = not tested or not shown; + = active, no number. Shown are actives, neighbours in structure and some others; about 3.5% of the full set was active somewhere.

SMILES	FBA Mtb inh	Mtb UGM inh	GDH-TPI counter	Rv3671c inh	FadD28 FP inh	Mtb hypoxia inh
CN(C)CCCN1C(=O)C(=O)/C(=C(/O)c2ccncc2)C1c1cccc(Br)c1 (stereo not given)	-1	-2	31*	1	2	10
Cc1ccc(C(=O)N/N=C/C=C/c2ccccc2)cc1	1	-1	31*	3	-3	.
CCn1c(=O)c2cc(C(=O)N(C)c3ccc(OC)cc3OC)sc2c2ccccc21	5	2	49*	10	-21	-1
O=C1c2ccc3c4c(ccc(c24)C(=O)N1c1cccc(O)c1)C(=O)N(c1cccc(O)c1)C3=O	3	0	35*	-7	-3	-10
COc1cc(C=NNc2nc(C)cc(=O)[nH]2)ccc1OC(=O)c1cccnc1	.	.	.	.	.	1
CC(=O)Nc1cccc(C(C)=NNC(=O)c2ccc(CN3CCOCC3)cc2)c1	.	.	.	.	.	7
CCOc1ccc(-n2nc3ccc(NC(=O)CC)cc3n2)cc1	+	-1	8	.	1	6
FC(F)(F)c1nc2nc(Cl)c(Cl)nc2[nH]1	5	.	26	.	-1	.
Cc1ccc(NC(=O)CSc2nnc(CNC(=O)c3c(F)cccc3Cl)o2)cc1	3	0	0	7	-2	.
CC(C)COc1ccc(CSCCNC(=S)Nc2ccccc2)cc1	74*	-2	-8	-49	-7	.
CN(C)c1ccc(/C=N/NC(=O)c2ccc3nc[nH]c3c2)cc1	-1	-5	56*	-3	3	.
CCCc1cc(NCCN(C)C)n2c(nc3ccccc32)c1C#N	162*	0	12	1	-3	11
CC1CN(Cc2cc(=O)oc3cc(O)c(Cl)cc23)CC(C)O1 (stereo not given)	+	3	1	0	-2	8
O=[N+]([O-])c1ccc(-c2ccc(C=NNc3nc(NCc4ccccc4)nc(N4CCOCC4)n3)o2)cc1	.	.	.	.	.	-23
COc1ccc2oc(=O)cc(C)c2c1	21	2	8	7	-3	.
C=CCC(CC(=O)NCCO)C(=O)NC(COC(=O)C(CC=C)CC(=O)OC(C)(C)C)c1ccccc1 (stereo not given)	.	.	.	.	.	9
Cc1ccc(C(=O)Nc2ccc(C(=O)/C=C/c3cccs3)cc2)cc1	0	-2	18	-14	-2	11
CC(=O)c1c(C)[nH]c(C(=O)COC(=O)c2nccnc2N)c1C	157*	-1	10	11	-3	11
COc1cc(C=NNC(N)=O)ccc1OCC(=O)N1C(C)CCCC1C (stereo not given)	.	.	.	.	.	4
COc1cccc(C2=CC(=O)CC(C)(C)C2)c1	4	-1	-3	4	-3	5
CN(C)c1ccc(/C=N/NC(=O)CCCCCNC(=O)c2ccccc2)cc1	17	-1	58*	1	-2	.
CC(C)c1c(C(=O)NN=Cc2ccco2)nnn1-c1nonc1N	.	.	.	.	.	7
Cn1c(=O)n(C)c2cc(/C=N/NC(=O)c3ccc(Cl)cc3)ccc21	4	0	51*	-2	-2	.
O=C(NN=C/C(Cl)=C/c1ccccc1)c1ccco1	.	.	.	.	.	7
S=c1[nH]cnc2sc(-c3ccccc3)cc12	-3	4	52*	-1	-1	.
SMILES	FBA Mtb inh	Mtb UGM inh	GDH-TPI counter	Rv3671c inh	FadD28 FP inh	Mtb hypoxia inh
COc1cc(/C=N/Nc2nncn2N)ccc1OCc1c(C)no[n+]1[O-]	-5	4	12	-52	-2	.
COc1ccc(OC)c(C=NNc2nccs2)c1	.	.	.	.	.	13
Cc1ccccc1-c1cc(=O)c2c(O)cccc2o1	4	0	2	1	-1	2
O=C(C(=O)N1CCOCC1)c1cn(Cc2ccc(F)cc2)c2ccccc12	-4	0	32*	-3	-1	-4
CC(=O)Nc1ccc(S(=O)(=O)C(C#N)c2nc3ccccc3nc2NCCO)cc1 (stereo not given)	+	1	23	1	0	7
Cc1cc(C(=O)NN=Cc2cc(Br)c(Br)o2)n[nH]1	.	.	.	.	.	-8
CC1CCc2c(sc(NC(=O)c3ccc(-c4ccccc4[N+](=O)[O-])o3)c2C#N)C1 (stereo not given)	0	6	10	1	-2	8
O=C(Cn1cncn1)NN=Cc1cc([N+](=O)[O-])ccc1O	.	.	.	.	.	12
COc1cc(C=NN=C2SC(CC(=O)O)C(=O)N2c2ccc(O)cc2)ccc1O (stereo not given)	.	.	.	.	.	12
O=C(NC1CC1)c1ccc(-c2cnc3cccnn23)cc1	+	.	20	.	-1	.
Cc1cc(OCC(=O)N2CCC(O)(c3ccc(Cl)cc3)CC2)c2c(C)cc(=O)oc2c1	4	2	7	-15	-1	-11
Nc1ccc(C(=O)C(=O)c2ccc(N)cc2)cc1	1	0	38*	-1	0	.
Cn1nccc1C(=O)NN=Cc1ccccc1[N+](=O)[O-]	.	.	.	.	.	-2
O=C(Nc1cccc(-c2nc3cc(Cl)ccc3o2)c1)C1CCCO1 (stereo not given)	8	1	2	0	0	2
Cc1ccc2c(c1)c1nc3ccccc3nc1n2CCN1CCOCC1	-3	-2	34*	6	-5	.
Cc1cc(/C=N/NC(=O)c2ccc(O)cc2)c(C)n1CC(C)C	4	-1	47*	6	-1	.
C[C@@]12C(=O)N(CCO)CC(=O)N1C(C=Cc1ccccc1)C1C(=O)N(c3ccccc3)C(=O)C12 (stereo not given in full)	.	.	.	.	.	5
Clc1ccc2nc3ccccn3c2c1	178*	-5	8	4	-3	13
CC(=Nn1cnnc1)c1ccccc1	.	.	.	.	.	10
O=S1(=O)CCOC2Cc3ccccc3C2N1Cc1ccccc1 (stereo not given)	.	.	.	.	.	-2
CCOC(=O)COc1c(OC)cc(Cl)cc1C1Nc2ccccc2C(=O)N1c1cccc(C)c1 (stereo not given)	17	-1	1	-8	-1	8
CC1(C)CC(=O)C=C(Nc2ccc([N+](=O)[O-])cc2)C1	-3	0	47*	-1	-1	1
Cc1cc(=O)oc2c3c(cc(OCC(=O)Nc4cccnc4)c12)OC(C)(C)CC3	12	-1	7	-4	1	.
O=c1[nH]c(=O)c2nc(-c3ccc(Cl)cc3)cnc2[nH]1	+	-2	9	-10	1	1
O=C(N/N=C/C=C/c1ccccc1)c1cnccn1	-5	0	48*	1	1	.
Cc1cccc(NC(=O)Cn2c(=O)oc3ccccc32)n1	2	-2	4	-6	20*	4
COc1cccc(CNC(=O)c2cc(C3CC3)nc3c2cnn3C(C)C)c1	10	-1	4	-4	-5	11
Cc1ccc(C(COc2ccccc2O)=NO)cc1	.	.	.	.	.	14
